This is an account of results in the supplement of paper PMC10849652.

The full data set covers some 7,900 targets. This sample favours those with a hit. About 0.6% of all pairs of compound and target were hits. Unmarked numbers belong to inactive results.

Sequence of UniProt P35580 (P35580 whole entry, looked up): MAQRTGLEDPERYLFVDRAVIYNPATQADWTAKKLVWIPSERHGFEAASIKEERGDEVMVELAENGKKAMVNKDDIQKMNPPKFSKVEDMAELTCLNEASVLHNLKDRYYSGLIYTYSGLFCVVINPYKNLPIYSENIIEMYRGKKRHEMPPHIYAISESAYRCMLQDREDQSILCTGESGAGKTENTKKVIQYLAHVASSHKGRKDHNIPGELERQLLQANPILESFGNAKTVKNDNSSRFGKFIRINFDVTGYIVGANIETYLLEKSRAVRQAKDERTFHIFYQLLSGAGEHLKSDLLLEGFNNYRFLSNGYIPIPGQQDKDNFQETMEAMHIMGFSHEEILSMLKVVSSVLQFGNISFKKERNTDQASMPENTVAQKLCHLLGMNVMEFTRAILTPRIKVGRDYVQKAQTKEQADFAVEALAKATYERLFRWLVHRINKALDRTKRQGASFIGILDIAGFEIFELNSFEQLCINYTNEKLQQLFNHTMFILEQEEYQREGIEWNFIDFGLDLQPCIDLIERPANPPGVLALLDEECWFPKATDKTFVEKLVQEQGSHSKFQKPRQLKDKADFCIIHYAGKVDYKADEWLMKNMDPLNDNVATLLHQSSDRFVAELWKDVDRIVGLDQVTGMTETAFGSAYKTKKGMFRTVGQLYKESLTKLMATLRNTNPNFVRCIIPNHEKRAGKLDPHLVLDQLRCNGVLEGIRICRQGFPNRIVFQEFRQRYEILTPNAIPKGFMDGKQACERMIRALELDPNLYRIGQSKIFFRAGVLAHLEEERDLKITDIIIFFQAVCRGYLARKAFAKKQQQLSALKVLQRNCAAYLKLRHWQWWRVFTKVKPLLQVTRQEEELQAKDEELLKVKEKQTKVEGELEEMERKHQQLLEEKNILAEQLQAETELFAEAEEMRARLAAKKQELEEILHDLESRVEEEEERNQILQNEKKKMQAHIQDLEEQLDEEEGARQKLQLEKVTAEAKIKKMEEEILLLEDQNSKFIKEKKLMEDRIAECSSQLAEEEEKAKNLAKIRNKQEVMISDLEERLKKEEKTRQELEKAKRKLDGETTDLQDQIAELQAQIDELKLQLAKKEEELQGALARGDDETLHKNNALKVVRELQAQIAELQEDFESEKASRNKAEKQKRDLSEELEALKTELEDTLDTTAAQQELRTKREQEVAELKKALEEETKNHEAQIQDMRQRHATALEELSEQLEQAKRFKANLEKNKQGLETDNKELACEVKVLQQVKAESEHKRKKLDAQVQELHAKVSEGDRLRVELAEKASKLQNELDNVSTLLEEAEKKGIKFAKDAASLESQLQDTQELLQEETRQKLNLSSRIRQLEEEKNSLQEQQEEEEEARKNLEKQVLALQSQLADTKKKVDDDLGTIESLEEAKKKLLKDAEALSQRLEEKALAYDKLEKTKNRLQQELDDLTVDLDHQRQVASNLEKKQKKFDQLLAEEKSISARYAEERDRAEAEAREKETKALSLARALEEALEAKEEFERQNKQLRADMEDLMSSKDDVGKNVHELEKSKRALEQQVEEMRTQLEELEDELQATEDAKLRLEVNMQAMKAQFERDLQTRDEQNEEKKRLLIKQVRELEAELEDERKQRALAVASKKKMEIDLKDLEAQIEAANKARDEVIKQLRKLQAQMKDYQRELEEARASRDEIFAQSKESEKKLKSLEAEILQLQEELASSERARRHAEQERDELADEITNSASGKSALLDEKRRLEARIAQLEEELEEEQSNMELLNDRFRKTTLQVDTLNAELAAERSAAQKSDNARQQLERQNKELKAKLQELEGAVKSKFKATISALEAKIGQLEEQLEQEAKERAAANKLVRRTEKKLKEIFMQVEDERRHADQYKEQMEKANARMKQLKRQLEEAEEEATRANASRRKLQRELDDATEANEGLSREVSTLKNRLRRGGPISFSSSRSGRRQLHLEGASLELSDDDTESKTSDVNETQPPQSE
Sequence of UniProt Q9H1E3 (Q9H1E3 whole entry, looked up): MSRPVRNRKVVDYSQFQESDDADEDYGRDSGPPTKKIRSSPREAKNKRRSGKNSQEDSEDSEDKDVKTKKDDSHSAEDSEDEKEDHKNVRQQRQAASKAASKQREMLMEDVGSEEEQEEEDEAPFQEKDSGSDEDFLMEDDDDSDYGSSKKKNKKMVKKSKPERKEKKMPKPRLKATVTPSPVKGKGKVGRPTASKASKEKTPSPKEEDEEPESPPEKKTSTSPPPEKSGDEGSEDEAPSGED
Sequence of UniProt O00217 (O00217 whole entry, looked up): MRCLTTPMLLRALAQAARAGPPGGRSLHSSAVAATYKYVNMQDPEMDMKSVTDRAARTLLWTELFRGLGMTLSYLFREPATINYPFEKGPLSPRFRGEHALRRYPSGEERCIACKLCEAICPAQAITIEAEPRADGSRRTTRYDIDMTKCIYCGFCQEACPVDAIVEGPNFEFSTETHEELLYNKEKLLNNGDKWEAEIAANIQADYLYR
Sequence of UniProt Q14149 (Q14149 whole entry, looked up): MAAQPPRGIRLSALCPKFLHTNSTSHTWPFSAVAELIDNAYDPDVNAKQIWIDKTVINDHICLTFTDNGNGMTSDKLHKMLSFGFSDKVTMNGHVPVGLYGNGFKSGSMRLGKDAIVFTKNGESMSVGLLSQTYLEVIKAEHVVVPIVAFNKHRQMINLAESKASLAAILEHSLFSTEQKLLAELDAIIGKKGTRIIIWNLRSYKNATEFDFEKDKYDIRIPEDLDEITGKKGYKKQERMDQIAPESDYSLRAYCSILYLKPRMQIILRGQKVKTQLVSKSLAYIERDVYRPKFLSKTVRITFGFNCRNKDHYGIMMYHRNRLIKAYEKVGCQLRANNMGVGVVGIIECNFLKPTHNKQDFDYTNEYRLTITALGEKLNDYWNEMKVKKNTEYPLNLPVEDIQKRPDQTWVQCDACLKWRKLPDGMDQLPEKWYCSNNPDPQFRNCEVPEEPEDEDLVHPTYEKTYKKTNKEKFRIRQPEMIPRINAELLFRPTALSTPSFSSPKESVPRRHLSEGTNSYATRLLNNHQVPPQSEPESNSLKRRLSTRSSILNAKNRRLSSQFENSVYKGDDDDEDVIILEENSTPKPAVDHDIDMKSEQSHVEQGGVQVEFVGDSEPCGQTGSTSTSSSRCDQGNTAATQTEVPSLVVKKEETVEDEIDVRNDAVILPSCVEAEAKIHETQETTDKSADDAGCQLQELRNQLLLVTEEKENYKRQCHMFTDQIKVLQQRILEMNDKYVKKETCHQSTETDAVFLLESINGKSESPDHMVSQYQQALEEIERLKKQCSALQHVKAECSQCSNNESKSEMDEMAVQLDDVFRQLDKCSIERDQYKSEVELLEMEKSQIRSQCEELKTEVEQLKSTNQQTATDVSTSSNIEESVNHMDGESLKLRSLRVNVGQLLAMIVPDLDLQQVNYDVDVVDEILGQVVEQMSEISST
Sequence of UniProt Q9BZF1 (Q9BZF1 whole entry, looked up): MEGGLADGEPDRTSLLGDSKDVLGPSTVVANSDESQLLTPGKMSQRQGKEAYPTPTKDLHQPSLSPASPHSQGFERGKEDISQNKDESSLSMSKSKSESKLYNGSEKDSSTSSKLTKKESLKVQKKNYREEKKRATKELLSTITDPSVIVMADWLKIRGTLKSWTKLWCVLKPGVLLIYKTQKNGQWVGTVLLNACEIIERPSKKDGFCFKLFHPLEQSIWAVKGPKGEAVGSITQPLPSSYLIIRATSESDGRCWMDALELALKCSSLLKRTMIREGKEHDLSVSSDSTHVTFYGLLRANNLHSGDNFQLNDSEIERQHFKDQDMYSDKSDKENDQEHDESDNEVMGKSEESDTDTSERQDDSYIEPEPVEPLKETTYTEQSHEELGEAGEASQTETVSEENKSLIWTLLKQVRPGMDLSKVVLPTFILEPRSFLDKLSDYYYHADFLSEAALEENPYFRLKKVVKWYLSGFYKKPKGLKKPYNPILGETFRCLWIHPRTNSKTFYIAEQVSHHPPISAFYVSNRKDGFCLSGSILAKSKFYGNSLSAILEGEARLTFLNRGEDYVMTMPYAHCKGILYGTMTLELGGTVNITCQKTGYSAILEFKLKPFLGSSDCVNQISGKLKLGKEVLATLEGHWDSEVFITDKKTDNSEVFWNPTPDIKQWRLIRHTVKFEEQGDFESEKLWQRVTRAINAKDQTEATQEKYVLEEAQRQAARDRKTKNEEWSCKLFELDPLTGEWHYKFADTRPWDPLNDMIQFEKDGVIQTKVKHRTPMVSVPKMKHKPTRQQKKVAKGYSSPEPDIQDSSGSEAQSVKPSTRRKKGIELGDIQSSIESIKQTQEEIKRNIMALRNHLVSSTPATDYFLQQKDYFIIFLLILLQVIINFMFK
Sequence of UniProt Q92692 (Q92692 whole entry, looked up): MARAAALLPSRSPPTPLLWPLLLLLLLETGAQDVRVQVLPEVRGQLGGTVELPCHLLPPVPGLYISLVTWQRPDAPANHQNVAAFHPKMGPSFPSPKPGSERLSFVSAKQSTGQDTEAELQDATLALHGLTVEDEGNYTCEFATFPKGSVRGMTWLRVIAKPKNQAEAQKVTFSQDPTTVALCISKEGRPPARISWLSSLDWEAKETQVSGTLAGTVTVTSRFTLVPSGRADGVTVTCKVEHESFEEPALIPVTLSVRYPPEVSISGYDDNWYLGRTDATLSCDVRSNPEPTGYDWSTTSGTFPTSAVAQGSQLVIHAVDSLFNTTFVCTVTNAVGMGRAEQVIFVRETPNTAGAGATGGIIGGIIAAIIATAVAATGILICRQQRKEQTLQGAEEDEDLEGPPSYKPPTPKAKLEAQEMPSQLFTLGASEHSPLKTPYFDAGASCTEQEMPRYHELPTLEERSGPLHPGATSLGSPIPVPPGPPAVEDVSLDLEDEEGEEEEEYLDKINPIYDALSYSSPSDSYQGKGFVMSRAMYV
Sequence of UniProt Q9BWT6 (Q9BWT6 whole entry, looked up): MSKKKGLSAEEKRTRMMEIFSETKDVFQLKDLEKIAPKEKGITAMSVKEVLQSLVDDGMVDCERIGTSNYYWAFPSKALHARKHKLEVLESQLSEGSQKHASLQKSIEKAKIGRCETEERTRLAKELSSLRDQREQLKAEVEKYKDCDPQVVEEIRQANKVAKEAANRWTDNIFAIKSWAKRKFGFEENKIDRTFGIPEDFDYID

Compound in the first assay: NC1(c2ccc(-c3nc4ccn5c(=O)[nH]nc5c4cc3-c3ccccc3)cc2)CCC1
The assay is described as follows: log2 fold change, soluble protein after heating vs DMSO (PISA); higher = thermal stabilisation; K562 cells, 10 uM, 30 min; active = over 0.2 and 3.5 SD of the protein, either way, in both replicates (recomputed). The procedure, abridged:
(§1)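 Values are thermal stability changes relative to control samples and are taken from duplicates. They are stated as log2 fold changes. Before quantification by TMTpro 16plex LC-MS/MS with equalised channel sums, K562 cells at 2×10^6 cells/mL were treated with 10 μM compound for 30 min, heated in aliquots for 3 min across 48°C-58°C, pooled, extracted in PBS with 0.5% NP-40 at 4°C, and centrifuged at 21,000xg for 90 min to give the soluble supernatant.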
Take MORC3 (UniProt Q14149): the log2 fold change is -0.241.
Take MRPS31 (UniProt Q92665): the log2 fold change was -0.05.
As for MRPS9 (UniProt P82933), the log2 fold change was -0.117.
Consider NDUFA9 (UniProt Q16795), for which the log2 fold change was -0.112.
On to OSTM1 (UniProt Q86WC4), for which the log2 fold change is -0.319 (active).
For MRPS24 (UniProt Q96EL2), the log2 fold change is -0.021.
With NDUFS4 (UniProt O43181), the log2 fold change was 0.005.
As for OXSR1 (UniProt O95747), the log2 fold change is -0.151.
MIS12 (UniProt Q9H081): the log2 fold change is -0.079.
NGLY1 (UniProt Q96IV0): the log2 fold change is -0.151.
For the target MND1 (UniProt Q9BWT6), the log2 fold change is -0.118.
In the case of NOL7 (UniProt Q9UMY1), the log2 fold change was 0.316.
NDFIP1 (UniProt Q9BT67): the log2 fold change is -0.029.
As for MTHFS (UniProt P49914), the log2 fold change was -0.086.
In the case of MRPL50 (UniProt Q8N5N7), the log2 fold change was 0.035.
In the case of NEDD4L (UniProt Q96PU5), the log2 fold change was -0.06.
NUCKS1 (UniProt Q9H1E3): the log2 fold change is 0.014.
Turning to MOV10 (UniProt Q9HCE1), the log2 fold change was 0.178.
As for NUDT21 (UniProt O43809), the log2 fold change is 0.049.
With OGFR (UniProt Q9NZT2), the log2 fold change was 0.015.
On to MSH6 (UniProt P52701), for which the log2 fold change was -0.213.
As to NECTIN2 (UniProt Q92692), the log2 fold change is 0.056.
With MKNK1 (UniProt Q9BUB5), the log2 fold change is -0.158.
For the target PAK1 isoform 2 (UniProt Q13153), the log2 fold change was 0.012.
As to MSH3 (UniProt P20585), the log2 fold change is -0.126.
Consider PACS1 (UniProt Q6VY07), for which the log2 fold change was -0.081.
Same read-out and setting: the value for NA, A0A0B4J2A0 was -0.061; that for MSTO1 (UniProt Q9BUK6) was -0.144; that for NDUFAF6 (UniProt Q330K2) was -0.291.
For the target NRF1 isoform 4 (UniProt Q16656), the log2 fold change is -0.129.
For the target NNMT (UniProt P40261), the log2 fold change was -0.179.
On the same count and under the same terms, next, NDUFS8 (UniProt O00217): -0.163; NCKAP1 isoform 2 (UniProt Q9Y2A7): -0.12.
Take MYH10 isoform 3 (UniProt P35580): the log2 fold change was -0.102.
Consider MYL12B (UniProt O14950), for which the log2 fold change was -0.013.
On the same count and under the same terms, the value for OSBPL8 (UniProt Q9BZF1) was 0.063; that for NAP1L1 (UniProt P55209) was -0.01; that for NOP53 (UniProt Q9NZM5) was 0.353.
On to MT-ND4 (UniProt P03905), for which the log2 fold change is -0.046.

Compound in the next assay: NCC(=O)Nc1ccc(-n2nc(C(F)(F)F)cc2-c2ccc3c(ccc4ccccc43)c2)cc1
The assay is described as above. The procedure, abridged:
as §1
In the case of MORC3 (UniProt Q14149), the log2 fold change is -0.22.
As to MRPS31 (UniProt Q92665), the log2 fold change was 0.
Turning to MRPS9 (UniProt P82933), the log2 fold change was 0.018.
For the target NDUFA9 (UniProt Q16795), the log2 fold change is -0.091.
Regarding OSTM1 (UniProt Q86WC4), the log2 fold change was 0.003.
MRPS24 (UniProt Q96EL2): the log2 fold change is -0.086.
In the case of NDUFS4 (UniProt O43181), the log2 fold change is 0.053.
As for OXSR1 (UniProt O95747), the log2 fold change is -0.064.
On to MIS12 (UniProt Q9H081), for which the log2 fold change was -0.101.
Take NGLY1 (UniProt Q96IV0): the log2 fold change is -0.109.
For MND1 (UniProt Q9BWT6), the log2 fold change is -0.119.
On to NOL7 (UniProt Q9UMY1), for which the log2 fold change is 0.177.
NDFIP1 (UniProt Q9BT67): the log2 fold change is -0.249.
As for MTHFS (UniProt P49914), the log2 fold change was -0.135.
For MRPL50 (UniProt Q8N5N7), the log2 fold change is 0.074.
For the target NEDD4L (UniProt Q96PU5), the log2 fold change was -0.074.
Regarding NUCKS1 (UniProt Q9H1E3), the log2 fold change was 0.04.
On the same count and under the same terms, the value for MOV10 (UniProt Q9HCE1) was 0.018; that for NUDT21 (UniProt O43809) was -0.007; that for OGFR (UniProt Q9NZT2) was 0.068.
Same read-out and setting: the value for MSH6 (UniProt P52701) was -0.191; that for NECTIN2 (UniProt Q92692) was 0.099.
MKNK1 (UniProt Q9BUB5): the log2 fold change was -0.059.
Regarding PAK1 isoform 2 (UniProt Q13153), the log2 fold change is -0.083.
Take MSH3 (UniProt P20585): the log2 fold change is -0.007.
For PACS1 (UniProt Q6VY07), the log2 fold change is -0.01.
On to NA, A0A0B4J2A0, for which the log2 fold change is 0.031.
With MSTO1 (UniProt Q9BUK6), the log2 fold change is -0.059.
NDUFAF6 (UniProt Q330K2): the log2 fold change is 0.
As to NRF1 isoform 4 (UniProt Q16656), the log2 fold change was -0.037.
NNMT (UniProt P40261): the log2 fold change was -0.037.
NDUFS8 (UniProt O00217): the log2 fold change was -0.018.
Still for that read-out and setting: next, NCKAP1 isoform 2 (UniProt Q9Y2A7): -0.025; MYH10 isoform 3 (UniProt P35580): -0.035; MYL12B (UniProt O14950): 0.055.
On to OSBPL8 (UniProt Q9BZF1), for which the log2 fold change was 0.042.
Regarding NAP1L1 (UniProt P55209), the log2 fold change was -0.016.
Turning to NOP53 (UniProt Q9NZM5), the log2 fold change was 0.258.
With MT-ND4 (UniProt P03905), the log2 fold change is -0.074.
